Measured potencies and affinities stand elsewhere.
Molecular target: Beta-adrenergic receptor kinase 1 (Homo sapiens) (UniProt P25098)
Experiment: aptamer displacement from bead-bound GRK2 – biochemical, cherry pick 1, bead flow cytometry, dose response (AID 504500)
Details: bead-bound biotinylated GRK2, FAM-aptamer displacement; series mostly up to 33 µM; inhibition of aptamer binding: at the top concentration;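 active = compounds whose curve fit is tight, with span above 25% and half-effect concentration below 10 µM; inactive = the rest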

Beta-adrenergic receptor kinase 1 (Homo sapiens), sequence (P25098 whole entry, looked up): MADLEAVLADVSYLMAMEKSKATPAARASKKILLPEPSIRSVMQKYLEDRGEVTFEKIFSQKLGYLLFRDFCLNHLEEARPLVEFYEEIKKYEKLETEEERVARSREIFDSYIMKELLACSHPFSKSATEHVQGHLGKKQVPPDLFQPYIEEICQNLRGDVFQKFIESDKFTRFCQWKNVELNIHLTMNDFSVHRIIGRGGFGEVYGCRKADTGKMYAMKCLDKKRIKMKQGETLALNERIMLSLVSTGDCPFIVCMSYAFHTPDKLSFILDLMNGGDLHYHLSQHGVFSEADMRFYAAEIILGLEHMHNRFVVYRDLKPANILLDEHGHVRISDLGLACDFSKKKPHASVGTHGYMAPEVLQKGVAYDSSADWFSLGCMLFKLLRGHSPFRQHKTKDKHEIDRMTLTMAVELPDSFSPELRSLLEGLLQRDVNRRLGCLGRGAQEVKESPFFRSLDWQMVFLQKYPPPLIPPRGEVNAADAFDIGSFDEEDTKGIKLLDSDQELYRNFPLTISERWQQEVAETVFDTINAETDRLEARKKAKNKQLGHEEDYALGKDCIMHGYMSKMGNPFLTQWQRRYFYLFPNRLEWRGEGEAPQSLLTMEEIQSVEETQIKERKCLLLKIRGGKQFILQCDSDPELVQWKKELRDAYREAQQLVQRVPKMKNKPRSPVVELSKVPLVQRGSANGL

Inhibition of aptamer binding, inactive:
CNC(=O)c1[nH]cnc1C(=O)Nc1ccc(F)cc1 1.5%
CCN1/C(=C\c2ccc3ccccc3[n+]2CC)Sc2cc(C)ccc21 63.6%
CC(=O)N1CCCc2cc(S(=O)(=O)CCC(=O)N3CCN(c4cccc(C)c4)C(C)C3)ccc21 (stereo unspecified) -2.62%
COc1ccc(S(=O)(=O)NCC(c2ccc(F)cc2)N2CCN(C)CC2)cc1 (stereo unspecified) -4.14%
O=C(CN1CCc2ccccc21)NC(=O)NCc1ccccc1 53.7%
Cc1cc2ccccc2n1CCNC(=O)c1ccccc1 -0.61%
Cc1ccc(OCC(=O)c2c(N)n(C)c(=O)n(C)c2=O)c([N+](=O)[O-])n1 85%
COc1ccc(N2CCN(C(CNS(=O)(=O)c3ccc(C)cc3)c3ccccc3)CC2)cc1 (stereo unspecified) 3.97%
C=C(C)C(=O)Nc1cccc(C2=NOC3(C2)C[C@@H](C(N)=O)N(C(=O)C(=C)C)C3)c1 (stereo partly specified) 60.3%
CNC(=O)c1[nH]cnc1C(=O)Nc1cccc(Cl)c1 -2.13%
CCN1/C(=C/c2ccc3cccc(C)c3[n+]2CC)Sc2ccccc21 44.9%
Cc1ccc(C(=O)Nc2cccc(C(=O)NCc3ccco3)c2)cc1 2.31%
O=C(CCS(=O)(=O)c1ccc(Br)cc1)NC1CCCC1 49.7%
CN(C)c1cccc(C(=O)OCc2cc(=O)oc3cc(O)ccc23)c1 -6.6%
COC(=O)c1ccc(NC(=O)CCS(=O)(=O)c2ccc(Br)cc2)cc1 76.5%
COc1ccccc1CNS(=O)(=O)c1ccc2[nH]cc(C(=O)O)c(=O)c2c1 53.4%
O=C(CCS(=O)(=O)c1ccc(Br)cc1)NCCc1ccc(Cl)cc1 87.3%
CCC(/C=C1\Sc2ccc(OC)cc2N1CC)=C\c1sc2ccc(OC)cc2[n+]1CCCS(=O)(=O)[O-] -7.34%
COc1ccc(CCNC(=O)CCS(=O)(=O)c2ccc(Br)cc2)cc1OC 17%
O=C(CCS(=O)(=O)c1ccc(Br)s1)Nc1ccccc1Br 31.5%
Cc1ccc(CCNC(=O)CCS(=O)(=O)c2ccc(Br)cc2)cc1 66%
Cc1cccc(CCNC(=O)CCS(=O)(=O)c2ccc(Br)cc2)c1 43.7%
Cc1cccc(N2CCN(C(=O)CCS(=O)(=O)c3ccc(Br)cc3)CC2C)c1 (stereo unspecified) 95.7%
CC(=O)N1CCN(Cc2nc3cc(Cl)ccc3c(=O)[nH]2)CC1 59.3%
COc1cc(/C=C2\CCc3c2nc2ccccc2c3C(=O)O)cc(OC)c1OC -1.83%
C=C(C)C(=O)Nc1cccc(C2=NOC3(C2)C[C@@H](C(N)=O)N(C(=O)/C=C/CC)C3)c1 (stereo partly specified) 60.9%
O=P(c1ccccc1)(c1ccccc1)c1cc(S(=O)(=O)O)ccc1O -2.57%
CCNc1nc(NCC)n2c(SCC(=O)Nc3ccc(C)c(C)c3)nnc2n1 24.3%
COc1ccc2nc(SCC(=O)Nc3ccc4c(c3)OCCO4)[nH]c2c1 -0.24%
O=C(/C=C/c1ccco1)OCC(=O)N1CCCCC1 3.17%
Cc1cc2ccccc2n1CCNC(=O)c1ccc(S(=O)(=O)N2CCCCC2)cc1 44.1%

— PubChem BioAssay AID504500 (NMMLSC, 2011)
